Experimental data: PubChem BioAssay (EPA / NIEHS)
Inconclusive results are not listed. The source holds several records for some structures; these can differ, active in one and inactive in another. Active and inactive are the calls of the source. How the source made its calls, unless noted: active means hit-call score of the fitted dose curve at least 0.9, where 1 is the maximum; inconclusive means response in the unintended direction; inactive means score below 0.9.

Key:
[1] = molecular target: Estrogen receptor (Homo sapiens) (UniProt P03372); assay: OT_ERa_GFPERaERE_0120: Odyssey Thera (OT) 2-hour HeLa Transcription Induction Assay for Estrogen Receptor (AID 2283382)
Summary of the method: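 Cells (human cervical HeLa) receive compound, incubate 2 hours, then are imaged for fluorescent reporter induction. Images are quantified by high content analysis, and activity is fitted as gain of signal against DMSO.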

[2] = molecular target: Peroxisome proliferator-activated receptor gamma (Homo sapiens) (UniProt P37231); assay: OT_PPARg_PPARgSRC1_0480: Odyssey Thera (OT) 8-hour Protein-Complementation Assay for Peroxisome Proliferator-activated Receptor Gamma / SRC-1 Co-activator (AID 2283387)
Summary of the method: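 Split-YFP (IFP1/IFP2) PPARg/SRC-1 reporter, HEK293T, 37 °C, 5% CO2; 8 h compound; formaldehyde fix + Draq5; high-content imaging, N/C ratio, ≥350 cells/image, positive direction vs DMSO.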

[3] = molecular target: Peroxisome proliferator-activated receptor gamma (Homo sapiens) (UniProt P37231); assay: OT_PPARg_PPARgSRC1_1440: Odyssey Thera (OT) 24-hour Protein-Complementation Assay for Peroxisome Proliferator-activated Receptor Gamma/ SRC-1 Co-activator (AID 2283388)
Summary of the method: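 HEK293T transiently transfected with PPARg/SRC-1 split-Venus YFP fusions 48 h before dosing, then treated 24 h at 37C. Fixed cells imaged; nuclear/cytoplasmic 488 nm fluorescence ratio, gain of signal versus DMSO.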

[4] = CEETOX_H295R_OHPREG: CeeTox H295R High-throughput Steroidogenesis Assay for OH-Pregnenolone (OHPREG) (AID 2283434; active means hit-call score of the fitted dose curve at least 0.9, where 1 is the maximum; inactive means score below 0.9); settings: actives raise or lower the signal
Summary of the method: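 Secreted 17alpha-hydroxypregnenolone measured by HPLC-MS/MS after liquid-liquid extraction. Human adrenal H295R cells received 48 h forskolin (10 uM) stimulation before 48 h chemical exposure at 0.1% final DMSO; MTT viability in same wells; bidirectional fit against DMSO.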

[5] = CEETOX_H295R_OHPROG: CeeTox H295R High-throughput Steroidogenesis Assay for OH-Progesterone (OHPROG) (AID 2283435; active means hit-call score of the fitted dose curve at least 0.9, where 1 is the maximum; inactive means score below 0.9;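 further: 17alpha-hydroxyprogesterone secreted into medium measured by HPLC-MS/MS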); settings: actives raise or lower the signal
Summary of the method: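 Steps: seed H295R cells and adhere overnight; stimulate with 10 uM forskolin for 48 h; replace with chemical-containing medium (0.1% DMSO) for 48 h; extract medium with MTBE; quantify 17alpha-hydroxyprogesterone by reverse-phase C18 HPLC-MS/MS against a 7-point curve.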

[6] = CEETOX_H295R_ESTRADIOL: CeeTox H295R High-throughput Steroidogenesis Assay for Estradiol (AID 2283440; active means hit-call score of the fitted dose curve at least 0.9, where 1 is the maximum; inactive means score below 0.9;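 further: estradiol secreted into medium quantified by LC-MS/MS after dansyl derivatisation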); settings: actives raise or lower the signal
Summary of the method: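 H295R cells pre-stimulated 48 h with 10 uM forskolin, then exposed 48 h to chemical in 0.1% DMSO. Medium estradiol quantified by MTBE extraction, dansyl derivatisation and HPLC-MS/MS; bidirectional fit versus DMSO; MTT viability required >/=70%.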

[7] = CEETOX_H295R_ESTRONE: CeeTox H295R High-throughput Steroidogenesis Assay for Estrone (AID 2283441; active means hit-call score of the fitted dose curve at least 0.9, where 1 is the maximum; inactive means score below 0.9); settings: actives raise or lower the signal
Summary of the method: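 Estrone secreted into medium quantified by LC-MS/MS after dansyl chloride derivatization, following 48 h chemical exposure (0.1% DMSO final) of forskolin-prestimulated (10 uM, 48 h) H295R cells; gain or loss fitted against DMSO; MTT viability in same wells.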

[8] = CEETOX_H295R_PROG: CeeTox H295R High-throughput Steroidogenesis Assay for Progesterone (PROG) (AID 2283442; active means hit-call score of the fitted dose curve at least 0.9, where 1 is the maximum; inactive means score below 0.9;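 on AC50: human H295R adrenal cells primed with 10 µM forskolin before dosing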); settings: actives raise or lower the signal
Summary of the method: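 H295R adrenal cells prestimulated 48 h with 10 uM forskolin, then exposed 48 h to test chemical in 0.1% DMSO. Progesterone in medium quantified by HPLC-MS/MS after MTBE extraction; viability checked by MTT in same wells.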

[9] = ATG_XTT_Cytotoxicity: Cytotoxicity Assessment in the Attagene TRANS-FACTORIAL HepG2 Assay (AID 2283584);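 on AC50: XTT signal for cell number as viability in transfected HepG2 cells; cells exposed to compound for 24 h before reading; active means loss of viability signal versus DMSO baseline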
Summary of the method: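 HepG2 cells transiently transfected with GAL4-UAS multiple reporter units, dosed 24 h; cytotoxicity read by XTT as loss of signal versus DMSO baseline.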

[10] = TOX21_p53_BLA_p2_viability: Viability Assessment in the Tox21 HCT-116 p53 Agonism Beta-lactamase Assay, Phase 2 (AID 2283591);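 further: compound exposure lasted 16 h at 37 °C; actives lower the ATP signal meaning cytotoxicity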
Summary of the method: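 Cytotoxicity readout: CellTiter-Glo ATP luminescence, 30 min at room temperature, after the beta-lactamase read. Cells were HCT116 exposed 16 h at 37C to compounds pin-transferred at 217-fold dilution from DMSO stocks.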

[11] = molecular target: Retinoic acid receptor RXR-alpha (Homo sapiens) (UniProt P19793); assay: OT_NURR1_NURR1RXRa_1440: Odyssey Thera (OT) 24-hour HEK293T Protein Complementation Assay for Nurr1/retinoid X receptor (RXR) (AID 2283386)
Summary of the method: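 Steps: fragment-tagged Nurr1 and RXRα expressed in HEK293T; compounds added; after 24 h, complemented reporter quantified by fluorescence intensity; signal increase over DMSO fitted as the single endpoint.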

[12] = CEETOX_H295R_11DCORT: CeeTox H295R High-throughput Steroidogenesis Assay for 11-Deoxycortisol (11DCORT) (AID 2283432; active means hit-call score of the fitted dose curve at least 0.9, where 1 is the maximum; inactive means score below 0.9;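 on AC50: 11-deoxycortisol secreted into the medium measured by LC-MS/MS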); settings: actives raise or lower the signal
Summary of the method: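 Steroidogenesis in human H295R cells: 48 h chemical exposure after forskolin priming, 11-deoxycortisol measured by LC-MS/MS.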

[13] = CEETOX_H295R_CORTIC: CeeTox H295R High-throughput Steroidogenesis Assay for Corticosterone (CORTIC) (AID 2283437; active means hit-call score of the fitted dose curve at least 0.9, where 1 is the maximum; inactive means score below 0.9); settings: actives raise or lower the signal
Summary of the method: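 Medium corticosterone was quantified by tandem mass spectrometry following 48 hours of chemical exposure (0.1% DMSO) in human H295R cells previously stimulated 48 hours with 10 uM forskolin. Viability checked by MTT; chemicals diluted and retested when viability fell below 70%.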

[14] = CEETOX_H295R_CORTISOL: CeeTox H295R High-throughput Steroidogenesis Assay for Cortisol (AID 2283438; active means hit-call score of the fitted dose curve at least 0.9, where 1 is the maximum; inactive means score below 0.9); settings: actives raise or lower the signal
Summary of the method: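 Cortisol synthesis by H295R cells is measured 48 h after chemical dosing, following a 48 h stimulation with 10 uM forskolin. Hormone is extracted and quantified by HPLC-MS/MS, and activity is fitted bidirectionally against the DMSO control.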

[15] = CEETOX_H295R_DOC: CeeTox H295R High-throughput Steroidogenesis Assay for DOC (AID 2283439; active means hit-call score of the fitted dose curve at least 0.9, where 1 is the maximum; inactive means score below 0.9); settings: actives raise or lower the signal
Summary of the method: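 Steps: seed H295R, adhere overnight; 10 uM forskolin 48 h; replace with chemical medium (0.1% DMSO) 48 h; collect medium, MTBE extraction, HPLC-MS/MS for DOC. Viability then checked by MTT; cytotoxic chemicals diluted until viability ≥70%.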

[16] = CEETOX_H295R_ANDR: CeeTox H295R High-throughput Steroidogenesis Assay for Androstenedione (ANDR) (AID 2283436; active means hit-call score of the fitted dose curve at least 0.9, where 1 is the maximum; inactive means score below 0.9); settings: actives raise or lower the signal
Summary of the method: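 Medium from 48 h chemical-treated H295R adrenal cells was extracted with MTBE and androstenedione measured by LC-MS/MS. Activity was fit in both directions relative to DMSO. Cytotoxic concentrations were re-tested after dilution until MTT viability reached ≥70%.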

[17] = CEETOX_H295R_TESTO: CeeTox H295R High-throughput Steroidogenesis Assay for Testosterone (TESTO) (AID 2283457; active means hit-call score of the fitted dose curve at least 0.9, where 1 is the maximum; inactive means score below 0.9); settings: actives raise or lower the signal
Summary of the method: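 H295R adrenal cells, passage ≤10, exposed to chemicals for 48 h. Testosterone in medium measured by MTBE extraction and HPLC-MS/MS against a 7-point standard curve. Bidirectional fit versus DMSO; MTT viability checked in the same wells.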

Measured: AC50

Estrogen receptor (Homo sapiens), sequence (P03372 whole entry, looked up): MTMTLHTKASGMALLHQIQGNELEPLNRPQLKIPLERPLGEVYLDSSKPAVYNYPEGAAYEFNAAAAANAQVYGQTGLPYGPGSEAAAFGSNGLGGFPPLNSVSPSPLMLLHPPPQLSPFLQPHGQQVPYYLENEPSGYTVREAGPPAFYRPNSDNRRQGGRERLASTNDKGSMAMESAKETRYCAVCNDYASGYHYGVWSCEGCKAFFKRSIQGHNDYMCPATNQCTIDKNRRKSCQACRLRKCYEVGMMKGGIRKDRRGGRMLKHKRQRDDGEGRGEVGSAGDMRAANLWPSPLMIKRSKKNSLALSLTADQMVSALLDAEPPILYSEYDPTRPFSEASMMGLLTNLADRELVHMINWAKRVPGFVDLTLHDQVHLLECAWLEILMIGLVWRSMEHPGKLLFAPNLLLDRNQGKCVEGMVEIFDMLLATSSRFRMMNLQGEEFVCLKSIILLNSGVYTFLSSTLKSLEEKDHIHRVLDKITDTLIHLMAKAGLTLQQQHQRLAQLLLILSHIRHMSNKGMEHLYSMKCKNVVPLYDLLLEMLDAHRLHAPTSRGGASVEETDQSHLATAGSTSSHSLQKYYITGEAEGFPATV
Peroxisome proliferator-activated receptor gamma (Homo sapiens), sequence (P37231 whole entry, looked up, the tested form may be a part): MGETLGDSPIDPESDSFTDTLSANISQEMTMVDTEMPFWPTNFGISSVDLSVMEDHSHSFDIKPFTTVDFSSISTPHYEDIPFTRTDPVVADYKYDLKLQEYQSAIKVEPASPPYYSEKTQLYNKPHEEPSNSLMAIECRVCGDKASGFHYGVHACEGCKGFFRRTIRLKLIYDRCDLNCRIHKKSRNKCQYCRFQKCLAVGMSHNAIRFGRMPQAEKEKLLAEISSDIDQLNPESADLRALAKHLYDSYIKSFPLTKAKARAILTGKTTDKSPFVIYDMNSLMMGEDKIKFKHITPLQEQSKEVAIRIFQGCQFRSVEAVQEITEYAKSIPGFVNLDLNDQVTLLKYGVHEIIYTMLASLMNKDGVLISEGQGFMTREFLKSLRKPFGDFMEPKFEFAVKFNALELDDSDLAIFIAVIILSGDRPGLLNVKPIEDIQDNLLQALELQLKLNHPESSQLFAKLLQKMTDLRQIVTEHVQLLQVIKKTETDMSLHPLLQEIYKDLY
Retinoic acid receptor RXR-alpha (Homo sapiens), sequence (P19793 whole entry, looked up, the tested form may be a part): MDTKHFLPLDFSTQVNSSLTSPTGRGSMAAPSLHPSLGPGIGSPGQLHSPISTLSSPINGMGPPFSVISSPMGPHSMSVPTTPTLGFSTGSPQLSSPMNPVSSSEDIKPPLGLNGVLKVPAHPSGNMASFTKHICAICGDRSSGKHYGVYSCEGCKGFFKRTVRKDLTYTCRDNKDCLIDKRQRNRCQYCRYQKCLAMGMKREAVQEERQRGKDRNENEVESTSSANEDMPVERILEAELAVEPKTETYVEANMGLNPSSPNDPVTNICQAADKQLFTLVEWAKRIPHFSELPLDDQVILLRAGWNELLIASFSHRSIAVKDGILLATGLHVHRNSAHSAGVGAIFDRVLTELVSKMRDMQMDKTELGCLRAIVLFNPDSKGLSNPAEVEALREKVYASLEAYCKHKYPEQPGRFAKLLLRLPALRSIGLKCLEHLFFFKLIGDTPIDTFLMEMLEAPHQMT

COC(=O)c1c(C)cc(O)c(C)c1O
inactive: [1] | [2] | [3] | [4] | [6] | [7] | [9] | [10]
active: [5] 26.3 µM | [8] 59.5 µM

OC1CCCC1
inactive: [1] | [11] | [2] | [3]

C#CC1(O)CC[C@H]2[C@@H]3CCC4=CCCC[C@@H]4[C@H]3CC[C@@]21C (some centres not stated)
inactive: [4] | [13] | [8] | [10]
active: [12] 7.32 µM | [5] 7.02 µM | [14] 7.01 µM | [15] 2.03 µM | [9] 42.3 µM | [10] 57.2 µM

C1=CCCC1
inactive: [12] | [16] | [13] | [14] | [15] | [17] | [9]

O=C1C(N(CO)C(=O)NCO)N(CO)C(=O)N1CO (configuration not stated)
inactive: [1] | [2] | [3] | [9] | [10]

O=C1CCCC1
inactive: [1] | [11] | [2] | [3] | [9] | [10]
